Reference: PubChem BioAssay (NCATS)
Several values for one entry are separate records, joined by “and”; a condition that tells them apart may be missing. Identical values can stand only once. Records with an inconclusive call do not appear. A call without a number means that no potency is given here. A number with no mark means an inactive call. Activity calls are given as the source filed them. Unless noted, calls follow the shape of the dose curve; as a rule, active = well fitted curve in the direction sought with a large enough effect; inconclusive = small, poorly fitted or top-dose-only effect, or another doubt; inactive = no such curve, though single readings can be large; an effect the other way counts as inactive or inconclusive.

Experiments:
[1] = biological target: Mitogen-activated protein kinase 10 (Mus musculus) (UniProt Q61831); assay: JNK3 AlphaScreen Assay (AID 530; active = well fitted curve in either direction with a large enough effect, not every such curve was filed as active;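 also: kinase came from lysate of stimulated human HepG2 cells; signal reports phosphorylation of biotinylated GST-cJun 1-79 at Ser73 with 10 µM ATP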)
Outline: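 Biotinylated GST-cJun(1-79) served as substrate for JNK3 in HepG2 lysates stimulated with IL-1beta and TNF-alpha. ATP was 10 uM final, pH 7.6. Ser73 phosphorylation was quantified by AlphaScreen (680 nm excitation).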

[2] = Cell Viability - N2a (AID 540); details: N2a mouse neuroblastoma cell viability; activity change, negative = cytotoxicity: at 92.2 µM (top of the series); also: nearly all actives have a fitted effect of over 45% in size; also: potency is read from the fitted curve at half-maximal effect
Outline: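 N2a mouse neuroblastoma, 1500 cells/well, 5 hr settle; compound 40 hr, 37 °C; CellTiter-Glo 20 min RT; luminescence; Hill-fit AC50.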

[3] = Cell Viability - NIH 3T3 (AID 541); details: NIH 3T3 cell viability, qHTS; activity change, negative = cytotoxicity: at 92.2 µM (top of the series); also: nearly all actives have a fitted effect of over 25% in size; also: potency is read from the fitted curve at half-maximal effect
Outline: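 qHTS format; 40 hr compound exposure, 37 °C; CellTiter-Glo luminescence (cellular ATP) read-out after 20 min at RT. Decrease in ATP = cytotoxicity; AC50 from standard Hill fit.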

[4] = Cell Viability - HUV-EC-C (AID 542); also: nearly all actives have a fitted effect of over 35% in size
Outline: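 Luminescent ATP read-out (CellTiter-Glo, 20 min room temperature) after 40 hr compound treatment of HUV-EC-C cells at 37 °C. Concentration-response data fitted with the standard Hill equation to give AC50; tamoxifen and doxorubicin served as positive controls.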

[5] = Cell Viability - H-4-II-E (AID 543); also: nearly all actives have a fitted effect of over 35% in size; also: potency is read from the fitted curve at half-maximal effect
Outline: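 qHTS, rat hepatoma H-4-II-E, 1500 cells/well; 40 hr compound exposure, 37 °C; CellTiter-Glo ATP luminescence after 20 min RT; AC50 by standard Hill fit.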

[6] = Cell Viability - SH-SY5Y (AID 544); details: SH-SY5Y neuroblastoma cell viability; viability change, negative = cytotoxic: at 92.2 µM (top of the series); also: nearly all actives have a fitted effect of over 55% in size; also: potency is read from the fitted curve at half-maximal effect
Outline: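 SH-SY5Y, 1500 cells/well, 5 hr pre-incubation 37 °C; cpd 40 hr 37 °C; CellTiter-Glo 20 min RT; luminescence (ATP) read. qHTS concentration-response, Hill fit → AC50. Tamoxifen, doxorubicin as positive controls.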

[7] = Cell Viability - Renal Proximal Tubule (AID 545); details: renal proximal tubule cells viability, primary cells of rat origin; activity change, negative = cytotoxicity: at 91.7 µM (top of the series); also: nearly all actives have a fitted effect of over 40% in size; also: potency is read from the fitted curve at half-maximal effect
Outline: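 Rat renal proximal tubule primary cells, 1000/well, exposed to compounds for 40 hr at 37 °C in complete medium; cellular ATP read by CellTiter-Glo luminescence. AC50 from concentration-response fitted with standard Hill equation.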

[8] = Cell Viability - Mesenchymal (AID 546); details: mesenchymal cells viability, qHTS; activity change, negative = cytotoxicity: at 91.7 µM (top of the series);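 also: cells exposed to compound for 40 hours before reading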; also: potency is read from the fitted curve at half-maximal effect
Outline: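 In this qHTS cytotoxicity format, glomerulus-derived human mesenchymal kidney cells received compound for 40 hr, then luciferase-based ATP quantitation. Concentration-response data were fitted with the Hill equation.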

Question: With `Cc1ncc(CO)c(CO)c1O` as the molecule, how does the outcome [1] read?
Answer: Its outcome is “inactive”.

Question: What does the source list for `CCCCC(CC)COC(=O)c1ccccc1C(=O)O` (configuration not stated)?
Answer: outcome [1]: inactive; Potency [2]: inactive; activity change, negative = cytotoxicity [3]: 10.8%; Potency [4]: inactive; Potency [5]: inactive; Potency [6]: inactive; Potency [7]: inactive; Potency [8]: inactive

Question: With `C[N+](C)(C)CCO` as the molecule, how does the outcome [1] read?
Answer: The outcome was “inactive”.

Question: With `C[C@@H](C1=C(CCN(C)C)Cc2ccccc21)c1ccccn1` as the molecule, how does the outcome [1] read?
Answer: Its outcome is “inactive”.

Question: What does the source list for `COc1cc(C=O)ccc1O`?
Answer: outcome [1]: inactive; Potency [2]: inactive; activity change, negative = cytotoxicity [3]: -22.1%; Potency [4]: inactive; Potency [5]: inactive; Potency [6]: inactive; Potency [7]: inactive; Potency [8]: inactive

Question: For `O=C(c1ccccc1)c1ccccc1`, which outcome [1] is on record?
Answer: Its outcome is “inactive”.

Question: And the Potency [2]?
Answer: Its Potency is “inactive”.

Question: What about the activity change, negative = cytotoxicity [3] of the same molecule?
Answer: The activity change, negative = cytotoxicity was -23.6%.

Question: And the Potency [4]?
Answer: The Potency was “inactive”.

Question: What about the Potency [5] of the same molecule?
Answer: The Potency was “inactive”.

Question: And the Potency [6]?
Answer: Its Potency is “inactive”.

Question: What about the Potency [7] of the same molecule?
Answer: Its Potency is “inactive”.

Question: And the Potency [8]?
Answer: Its Potency is “inactive”.

Question: Which activity change, negative = inhibition [1] does the source give for `O=C(O)/C=C(\CC(=O)O)C(=O)O` here?
Answer: The activity change, negative = inhibition was 4.55% [at 11.4 µM].

Question: Which outcome [1] does the source give for `CCCC(=O)c1cc(O)c(O)cc1O` here?
Answer: Its outcome is “inactive”.

Question: What about the Potency [4] of the same molecule?
Answer: Its Potency is “inactive”.

Question: What about the Potency [5] of the same molecule?
Answer: Its Potency is “inactive”.

Question: And the viability change, negative = cytotoxic [6]?
Answer: The viability change, negative = cytotoxic was -93.1% (active).

Question: And the Potency [7]?
Answer: The Potency was “inactive”.

Question: What does the source list for `O=C(Oc1ccccc1)c1ccccc1O`?
Answer: outcome [1]: inactive; Potency [2]: inactive; Potency [4]: inactive; Potency [5]: inactive; Potency [6]: inactive; Potency [7]: inactive; Potency [8]: inactive

Question: For `Cc1cc(C(C)(C)C)c(O)c(C(C)(C)C)c1`, which Potency [2] is on record?
Answer: Its Potency is “inactive”.

Question: And the activity change, negative = cytotoxicity [3]?
Answer: The activity change, negative = cytotoxicity was 2.09%.

Question: What about the Potency [4] of the same molecule?
Answer: The Potency was “inactive”.

Question: What about the Potency [5] of the same molecule?
Answer: The Potency was “inactive”.

Question: What about the Potency [6] of the same molecule?
Answer: The Potency was “inactive”.

Question: What about the Potency [7] of the same molecule?
Answer: Its Potency is “inactive”.

Question: What about the Potency [8] of the same molecule?
Answer: Its Potency is “inactive”.

Question: With `Oc1ccccc1` as the molecule, how does the outcome [1] read?
Answer: The outcome was “inactive”.

Question: What about the Potency [2] of the same molecule?
Answer: Its Potency is “inactive”.

Question: And the activity change, negative = cytotoxicity [3]?
Answer: Its activity change, negative = cytotoxicity is -17.5%.

Question: And the Potency [4]?
Answer: Its Potency is “inactive”.

Question: What about the Potency [5] of the same molecule?
Answer: The Potency was “inactive”.

Question: And the Potency [6]?
Answer: The Potency was “inactive”.

Question: What about the Potency [7] of the same molecule?
Answer: The Potency was “inactive”.

Question: And the Potency [8]?
Answer: Its Potency is “inactive”.

Question: For `Cc1ccc(O)cc1`, which Potency [2] is on record?
Answer: The Potency was “inactive”.

Question: And the activity change, negative = cytotoxicity [3]?
Answer: Its activity change, negative = cytotoxicity is -11.4%.

Question: And the Potency [4]?
Answer: The Potency was “inactive”.

Question: What about the Potency [5] of the same molecule?
Answer: Its Potency is “inactive”.

Question: And the Potency [6]?
Answer: The Potency was “inactive”.

Question: What about the Potency [7] of the same molecule?
Answer: The Potency was “inactive”.

Question: What about the Potency [8] of the same molecule?
Answer: Its Potency is “inactive”.

Question: Which results are given for `CC(C)(c1ccc(O)cc1)c1ccc(O)cc1`?
Answer: outcome [1]: inactive; Potency [2]: inactive; activity change, negative = cytotoxicity [3]: -22.2% and -23.1%; Potency [4]: inactive; Potency [5]: inactive; Potency [6]: inactive; Potency [7]: inactive; Potency [8]: inactive

Question: What does the source list for `C1=CC2C3C=CC(C3)C2C1` (configuration not stated)?
Answer: outcome [1]: inactive; Potency [2]: inactive; Potency [4]: inactive; Potency [5]: inactive; Potency [6]: inactive; Potency [7]: inactive; Potency [8]: inactive

Question: What does the source list for `CC(C)C(C)(C)C(C)(C)C(C)(C)S`?
Answer: outcome [1]: inactive; Potency [2]: inactive; activity change, negative = cytotoxicity [3]: -18.6%; Potency [4]: inactive; Potency [5]: inactive; Potency [6]: inactive; Potency [7]: inactive; Potency [8]: inactive

Question: For `c1ccc2occc2c1`, which outcome [1] is on record?
Answer: Its outcome is “inactive”.

Question: And the Potency [2]?
Answer: Its Potency is “inactive”.

Question: What about the activity change, negative = cytotoxicity [3] of the same molecule?
Answer: Its activity change, negative = cytotoxicity is -5.88%.

Question: What about the Potency [4] of the same molecule?
Answer: The Potency was “inactive”.

Question: What about the Potency [5] of the same molecule?
Answer: The Potency was “inactive”.

Question: And the Potency [6]?
Answer: Its Potency is “inactive”.

Question: And the Potency [7]?
Answer: Its Potency is “inactive”.

Question: What about the Potency [8] of the same molecule?
Answer: Its Potency is “inactive”.

Question: For `OC(CCCN1CCCCC1)(c1ccccc1)c1ccccc1`, which outcome [1] is on record?
Answer: The outcome was “inactive”.

Question: Which outcome [1] does the source give for `Nc1cccc2c(N)cccc12` here?
Answer: Its outcome is “inactive”.

Question: What about the Potency [2] of the same molecule?
Answer: The Potency was “inactive”.

Question: And the Potency [4]?
Answer: The Potency was “inactive”.

Question: And the Potency [5]?
Answer: Its Potency is “inactive”.

Question: And the Potency [7]?
Answer: The Potency was “inactive”.

Question: And the Potency [8]?
Answer: Its Potency is “inactive”.

Question: For `CCCCCCCCCCCCCCCC[n+]1ccccc1`, which outcome [1] is on record?
Answer: Its outcome is “inactive”.

Question: And the Potency [2]?
Answer: The Potency was 0.398 µM (active).

Question: And the Potency [3]?
Answer: The Potency was 25.1 µM (active).

Question: And the Potency [5]?
Answer: The Potency was 3.98 µM (active).

Question: And the Potency [6]?
Answer: The Potency was 25.1 µM (active).

Question: And the Potency [7]?
Answer: The Potency was 31.6 µM (active).

Question: What about the Potency [8] of the same molecule?
Answer: Its Potency is 31.6 µM (active).
